Out of some 310,000 compounds screened, about 14,000 (4.5%) showed an effect of 50% or more. Effects have a minus sign here. The entries come from a sample that favours strong results as a whole.
molecular target: human ether-à-go-go-related gene (hERG) potassium channel (human, UniProt Q12809); assay: primary screen, population patch clamp on CHO cells stably expressing hERG; higher = less effect of the substance
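Note: peak tail current of the secondary pulse compared with the same well before compound.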

Chain of human ether-à-go-go-related gene (hERG) potassium channel (Q12809 whole entry, looked up): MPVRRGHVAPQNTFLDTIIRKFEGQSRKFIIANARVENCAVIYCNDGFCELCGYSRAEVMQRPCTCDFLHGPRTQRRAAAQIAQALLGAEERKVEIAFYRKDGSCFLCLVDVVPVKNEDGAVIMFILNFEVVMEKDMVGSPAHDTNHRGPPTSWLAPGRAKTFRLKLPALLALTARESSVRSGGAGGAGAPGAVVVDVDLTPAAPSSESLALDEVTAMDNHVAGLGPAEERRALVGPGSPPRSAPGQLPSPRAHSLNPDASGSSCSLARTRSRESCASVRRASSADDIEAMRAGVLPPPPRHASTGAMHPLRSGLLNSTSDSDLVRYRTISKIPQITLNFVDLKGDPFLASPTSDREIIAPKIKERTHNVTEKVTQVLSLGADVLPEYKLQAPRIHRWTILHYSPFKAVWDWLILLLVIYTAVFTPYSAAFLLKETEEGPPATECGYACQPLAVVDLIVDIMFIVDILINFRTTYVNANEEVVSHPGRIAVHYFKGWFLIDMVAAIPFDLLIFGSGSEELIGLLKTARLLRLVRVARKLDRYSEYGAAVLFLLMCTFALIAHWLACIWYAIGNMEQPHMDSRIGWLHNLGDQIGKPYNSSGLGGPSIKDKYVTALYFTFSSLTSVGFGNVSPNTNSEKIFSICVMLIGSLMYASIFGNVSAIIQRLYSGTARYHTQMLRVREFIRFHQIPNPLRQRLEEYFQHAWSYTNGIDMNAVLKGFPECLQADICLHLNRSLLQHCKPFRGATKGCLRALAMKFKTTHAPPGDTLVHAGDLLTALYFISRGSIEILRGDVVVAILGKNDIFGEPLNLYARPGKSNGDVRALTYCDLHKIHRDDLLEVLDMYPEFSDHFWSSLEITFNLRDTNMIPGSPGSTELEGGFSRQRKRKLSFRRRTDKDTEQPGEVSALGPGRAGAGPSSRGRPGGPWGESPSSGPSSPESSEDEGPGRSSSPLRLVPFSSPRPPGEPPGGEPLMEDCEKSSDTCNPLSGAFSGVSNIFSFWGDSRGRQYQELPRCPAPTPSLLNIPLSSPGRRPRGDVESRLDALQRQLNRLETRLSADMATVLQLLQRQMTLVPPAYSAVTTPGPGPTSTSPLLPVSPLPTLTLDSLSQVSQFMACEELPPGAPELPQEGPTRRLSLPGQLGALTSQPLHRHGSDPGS

Structure (SMILES) | hERG current change (%, negative = inhibition) at 10uM [%]
CN(C)c1nc(N)c([N+](=O)[O-])c(NCc2ccccc2)n1 | 4.16
O=C(NC1CC1)C1CCN(c2nc3ccccc3s2)CC1 | -5.63
CC(C)(C)c1ccc(C(=O)Nc2cccc3ncccc23)cc1 | -2.82
CCN(C(=O)C1=COCCO1)c1nc2c(C)cccc2s1 | -17.2
CCN(CC)S(=O)(=O)c1ccc(Cl)c(C(=O)Nc2cccnc2)c1 | -55.8
CC(C)c1csc(CN2CCC(CO)(Cc3cccc(F)c3)CC2)n1 | -17.3
Cc1nn(-c2ccccc2)c2c1C1(C(=O)N(C(C)C)c3ccccc31)C(C#N)=C(N)O2 (centres unmarked) | -1.88
Cc1ccc2nc(NC(=O)C3CCN(S(=O)(=O)c4cnc[nH]4)CC3)sc2c1 | 6.57
Cc1oc(-c2ccccc2)nc1C(=O)O | 17
CCCc1n[nH]c(=O)c2c1nnn2Cc1ccccc1 | 4.86
Cn1nnnc1NCc1ccccc1F | 4.52
Clc1ccc(Cn2ncc3c(N4CCCC4)ncnc32)cc1 | -56.7
N/C(=N\OC(=O)/C=C/c1ccccc1)c1ccc(Br)cc1 | 4.83
CN(C)C1(CNC(=O)C2CCN(S(=O)(=O)c3cc(Cl)ccc3Cl)CC2)CCCCC1 | -64.1
COc1cc(CN2CCCCC2C(=O)Nc2ccc(Oc3ccccc3)nc2)ccc1O (centres unmarked) | -4.36
CCNC(=O)/C(C#N)=C/c1c(N2CCN(c3ccccc3)CC2)nc2ccccn2c1=O | -66.3
COC(=O)/C(=C/c1ccc(F)cc1)NC(C)=O | -0.211
C=CCn1c(SC2CCOC2=O)nc2sc(CC)cc2c1=O (centres unmarked) | -65.4
O=C(NCc1ccc2c(c1)OCO2)C1CC(=O)N(c2ccc(F)cc2)C1 (centres unmarked) | -29.9
O=C(NCC(=O)N1CCN(Cc2ccccc2)CC1)c1ccc(Cl)cc1 | -27.9
Cc1nc(-c2cccc(S(=O)(=O)N3CCC(C)CC3)c2)cs1 | -13.4
Cn1c(=O)c2ncn(CC(=O)Nc3nc(-c4ccc(Cl)cc4)cs3)c2n(C)c1=O | 12.1

Structure (SMILES) | hERG current change (%, negative = inhibition) at 10uM [%]
CCN1CCCC1CNC(=O)c1cc2c(OC)c(OC)c(OC)cc2[nH]1 (centres unmarked) | 23.2
CCCOc1ccc(C(=O)NNC(=S)NC(=O)c2cccs2)cc1 | 16.7
COc1ccc(SC[C@H](CC(C)C)N2CCN(C)CCC2=O)cc1 | -36.3
CCOc1ccc2c(=O)c(Oc3ccccc3)c(C)oc2c1 | -6.41
COc1ccc2oc(=O)c(/C(C)=N/Nc3ccccc3)cc2c1 | -2.36
O=C(CN1C(=O)c2ccccc2C1=O)N1CCN(C2c3ccccc3-c3ccccc32)CC1 | -23.1
COc1ccc(S(=O)(=O)Cc2ccc(C(=O)N3CCCC3)o2)cc1 | 1.74
COc1ccc(CN2CCN(Cc3ccc(Br)cc3)CC2)c(OC)c1OC.O=C(O)C(=O)O | -69.7
CCN(Cc1ccc(OC)c(F)c1)C(=O)c1oc2ccccc2c1COC | -54.6
COc1cc(NC(=O)c2ccccc2C)c(OC)cc1NC(=O)CN1CCOCC1 | -7.78
O=C(Nc1ccc(Cl)cc1)[C@@H]1[C@@H]2C(=O)N(c3cccc(F)c3)C(=O)[C@@H]2[C@H]2C=CC=NN21 | -9.36
COc1ccc(CCC(=O)OCC(=O)c2c(N)n(CC(C)C)c(=O)n(C)c2=O)cc1 | -33.4
COc1ccccc1C(=O)NNC(=O)c1ccc(C)cc1 | 9.24
CCn1c(C(=O)N2CCc3ccccc3C2)cc2sccc21 | -3.24
CC(=O)c1cccc(NC(=O)c2ccc(Br)o2)c1 | -1.49
O=C(Nc1ccc(-n2cnnn2)cc1)C1CCC1 | 11.3
O=C(c1ccc(Cl)c(S(=O)(=O)N2CCCCCC2)c1)N1CCCC1 | -38.9
O=C(c1ccc(N2CCOCC2)c([N+](=O)[O-])c1)N1CCN(S(=O)(=O)c2cccs2)CC1 | -47.3
C(=C\c1ccccc1)/CSc1nnc(-c2cccnc2)n1Cc1ccco1 | -70.8
O=C(Nc1ccnn1C1CCN(C2CCCC2)CC1)c1ccccc1Cl | -45
CCOC(=O)N1CCN(c2ccc(C(=O)c3ccccc3)cc2F)CC1 | -50.8
O=C(c1ccco1)N1CCN(c2ncnc3scc(-c4ccccc4)c23)CC1 | -64.5

Structure (SMILES) | hERG current change (%, negative = inhibition) at 10uM [%]
CN(C)/C=C/C(=O)c1ccc2noc(-c3ccc(F)cc3)c2c1 | -9.41
O=C(OCC#CCSc1nnc(-c2ccccc2)o1)c1cccs1 | -17.7
Cc1ccc(C)c(C(=O)Nc2nc3ccccc3[nH]2)c1 | 25.9
Cc1ccc(C(=O)c2ccccc2C(=O)O)c(O)c1 | 1.4
O=[N+]([O-])c1ccc(CN2CCCCCC2)cc1 | -32.8
O=C(NC(Cc1ccccc1)C(=O)O)/C(=C\c1ccc(F)cc1)NC(=O)c1ccccc1 (centres unmarked) | 11.1
O=C(Nc1ccccc1N1CCCCC1)c1ccccc1F | -14.5
CC(=O)N1CCC(=NNc2ccnc3cc(Cl)ccc23)CC1 | -22.2
Cl.OCCN1C2=NCCCN2c2ccccc21 | 5.78
O=C(c1cc(F)cc2c1OCOC2)N1CCN(c2ccc(F)cc2)CC1 | -16
Cc1cc(NC(=O)C2CCN(S(=O)(=O)Cc3ccccc3)CC2)ccc1-n1cnnn1 | -9.11
Cc1nn(CCC(=O)NNC(=S)NCC(C)C)c(C)c1Br | 14
CCOc1cc2[nH]c(=O)n(CCCC(=O)NCc3ccc(OC)cc3)c(=O)c2cc1OCC | 8.71
Cc1nn(-c2ccccc2)c(C)c1C(=O)NCc1ccc(S(N)(=O)=O)cc1 | 20.1
Cc1ccc(CN2CC(C(=O)N3CCN(S(=O)(=O)c4ccc(C)cc4C)CC3)CC2=O)cc1 (centres unmarked) | -28.2
CCC1CCCCN1Cc1ccc(CNC(=O)CCc2nnc3ccc(N4CCCCC4)nn23)o1 (centres unmarked) | 18.2
CCOC(=O)c1ccc(NC(=O)Cc2coc3cc4c(cc23)CCC4)cc1 | 5.55
COc1ccc(N2CCN(CCNC(=O)Nc3ccc(Cl)cc3)CC2)cc1 | -60.7
CN(C)CCN(Cc1ccc(Cl)cc1)c1ccccn1.Cl | -74.4
O=Cc1ccnc(-c2ccc(OC(=O)c3ccco3)cc2)n1 | 7.26
CN(Cc1ccccc1)C(=O)CSc1nc2ccccc2c(=O)n1Cc1ccco1 | -3.56
COc1ccc(NC(=O)C(C)Sc2nnc(C3CC3)n2C2CC2)cc1 (centres unmarked) | -13.3

Structure (SMILES) | hERG current change (%, negative = inhibition) at 10uM [%]
O=C(NCCN1CCOCC1)c1cccc(S(=O)(=O)Nc2ccc(F)cc2)c1 | -5.27
CC12CCC(C/C1=N/O)C2(C)C (centres unmarked) | 6.85
COc1cccc(C(=O)C2CCCN(Cc3cccc(-n4nc(C)cc4C)c3)C2)c1 (centres unmarked) | -59.4
CC(C)c1ccc(NC(=O)C(c2ccc3c(c2)OCO3)N2CCN(C(=O)c3ccco3)CC2)cc1 (centres unmarked) | -25
COc1ccc(CCNC(=O)C2Cc3ccccc3C(=O)O2)cc1 (centres unmarked) | -1.35
CCOC(=O)c1c(C)[nH]c(C)c1C(=O)C(Cc1ccccc1)N(C)C.Cl (centres unmarked) | 4.71
O=C(C[n+]1ccccc1)N1CCCc2ccccc21.[Cl-] | 18.3
Cc1ccc(N2CC(C(=O)NCc3ccccn3)CC2=O)cc1 (centres unmarked) | 5.36
CN1CCN(CCC(=O)Nc2ccc(C3CCCC3)cc2)CC1.Cl | -55.1
CCN1CCN(c2cc(C)c3cc(NC(=S)N(C)Cc4ccccc4)ccc3n2)CC1 | -77.7
Cl.Oc1ccc(CCNc2c3ccccc3nc3ccccc23)cc1O | -68.2
CC(=O)c1ccc(C(=O)NC2CC(C)(C)Cc3c2cnn3-c2ccccc2)cc1 (centres unmarked) | -21.8
Cc1ccc(C2=NN(S(C)(=O)=O)C(c3ccc4c(c3)OCO4)C2)cc1 (centres unmarked) | -2
COc1ccc(N2CCN(CC(O)COC(c3ccccc3)c3ccccc3)CC2)cc1 (centres unmarked) | -64.9
Cc1cccc(N2CN=C3SCC(=O)N3C2)c1 | 0.175
COc1ccc(/C=N/NC2=NCCCCC2)cc1 | -43.7
COC(=O)c1c(SCc2ccc(C#N)cc2)nc(=O)[nH]c1C | -76.9
O=C(O)C(NS(=O)(=O)c1cccc2nsnc12)c1ccccc1 (centres unmarked) | 16.1
CC(=O)c1ccc(-c2ccc(/C=C(/Sc3n[nH]c(C)n3)C(=O)O)o2)cc1 | -42.7
COc1ccc(S(=O)(=O)Cc2ccc(C(=O)N3CCN(c4cc(Cl)ccc4C)CC3)o2)cc1 | 9.01
